The values that follow come from PubChem BioAssay AID686979 (National Center for Advancing Translational Sciences (NCATS), 2013).

Molecules are shown by their SMILES. Several values for one entry are separate records, joined by “and”; a condition that tells them apart may be missing. Identical values can stand only once. Hit rate of the full screen: of about 420,000 compounds, about 50,000 (12%) were called active. Entries that show only a call come without a potency. Inconclusive results (about 26%) are left out. Calls come from the whole dose curve; as a rule, active = well fitted inhibition curve with a large enough effect; inconclusive = small, poorly fitted or top-dose-only effect; inactive = flat fitted curve, though single readings scatter. Only a selection was taken, and actives are over-represented in it overall.
Potency is the fitted concentration of half-maximal effect.

A short description of this assay: qHTS for Inhibitors of human tyrosyl-DNA phosphodiesterase 1 (TDP1): qHTS in cells in presence of CPT. Note: nearly all actives have a fitted effect of over 55% in size. Particulars: chicken DT40 Tdp1-/-;hTDP1 cells + 20 nM CPT, ATP luminescence, 48 h; series mostly up to 46.2 µM. Summed up:
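Chicken DT40 Tdp1-/- cells stably complemented with human TDP1 were seeded at 400 cells/well in medium containing 20 nM camptothecin, exposed to pin-transferred compounds, and grown at 37 °C for at least 48 hr. Viability was read as ATP luminescence.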
(qHTS replaces the single test concentration by a dilution series.)
With `CC[C@@]1(C(=O)OC)N[C@H](CN(C)C(C)=O)[C@@H]2C(=O)N(C)C(=O)[C@@H]21`, the Potency result is “inactive”.

`Cc1c(NC(=O)CSc2nnc(-c3cccnc3)n2N)c(=O)n(-c2ccccc2)n1C`: the Potency result was “inactive”.

For the molecule `CC1(C)CCCC2=C1CC1C(=O)N(c3ccccc3)C(=O)C1C2` (stereo unspecified), the Potency entry is “inactive”.

With `Cc1cccc(C)c1NC(=O)C(c1ccccc1)N1CC(=O)Nc2ccccc21` (stereo unspecified), the Potency entry is “inactive”.

`COc1ccccc1/C=C/C=N/NC(=O)CN1CCN(Cc2ccccc2)CC1`: the Potency result was “inactive”.

With `Cc1oc2ncnc(N3CCCCC3)c2c1C(=O)N1CCN(c2cccc(Cl)c2)CC1`, the Potency is 16.4 µM (active).

Regarding `CCOC(=O)C(Cc1ccccc1)NC(=O)CCC(=O)c1ccc(OC)cc1` (stereo unspecified), the Potency result is “inactive”.

For `CCCCN1C(=O)/C(=C(/C#N)C(N)=O)c2ccccc21`, the Potency result is “inactive”.

Take `O=C(CCSCc1ccccc1F)N1CCN(c2ccc(Cl)cc2)CC1`: the Potency is 23.1 µM (active).

Turning to `COc1cc(OC)cc(C(=O)NCCc2csc3nc(-c4ccccc4F)nn23)c1`, the Potency result was “inactive”.

As to `COc1ccc(CNC(=O)c2nnn(CC(=O)Nc3cc(C)cc(C)c3)c2N)cc1`, the Potency entry is “inactive”.

As for `Cc1c(C(=O)NNC(=O)c2ccncc2)oc2ccccc12`, the Potency result is “inactive”.

On to `COc1ccc([N+](=O)[O-])cc1N(CC(=O)Nc1ccccc1C(=O)N1CCOCC1)S(C)(=O)=O`, for which the Potency entry is “inactive”.

With `COc1ccc2[nH]c(=S)cc(C)c2c1`, the Potency result is “inactive”.

On to `O=C(CN1CCCC1)N1CCN(c2ccccc2)CC1`, for which the Potency entry was “inactive”.

As for `COc1ccccc1OCCCCCCN1CCN(C)CC1`, the Potency entry was “inactive”.

As to `CC[C@H](C)C(=O)N[C@H]1CCCN1C(=O)/C=C/c1ccccc1`, the Potency result was “inactive”.

Regarding `O=C(NCc1ccco1)c1nc2ncccn2n1`, the Potency result is “inactive”.

As to `COc1ccc(CNC(=O)CSc2n[nH]c(-c3ccc(F)cc3)n2)cc1`, the Potency entry is “inactive”.

Regarding `Cc1ccccc1NC(=O)C1CCN(C(=O)NC2CCCCC2)CC1`, the Potency entry was “inactive”.

For the molecule `O=C(c1ccc(Cn2cc([N+](=O)[O-])cn2)o1)N1CCCC1`, the Potency result was “inactive”.

For `N#Cc1nc(-c2ccc(OCc3ccccc3)cc2)oc1NCCCN1CCOCC1`, the Potency is 20.6 µM (active).

Turning to `CCOC(=O)N1CCC(NC(=O)C(NS(=O)(=O)c2ccc3c(c2)CCN3C(=O)CC)C(C)C)CC1` (stereo unspecified), the Potency result is “inactive”.

In the case of `CCOC(=O)c1cnn2c(SC)ncnc12`, the Potency entry was “inactive”.

As to `COc1ccc(/C=C(\C#N)c2c[nH]c3ccccc23)cc1`, the Potency was 1.16 µM (active).

As to `COc1cccc(CNS(=O)(=O)c2ccc3c(c2)CC(C)N3C(=O)C2CCC2)c1` (stereo unspecified), the Potency was 5.8 µM (active) and 7.31 µM (active).

For `COc1ccc(NC(=O)Cn2ncn3c(cc4ccccc43)c2=O)c(OC)c1OC`, the Potency entry was “inactive”.

In the case of `CCN1CCN(C(c2ccc(C)cc2)c2c(O)cc(C)n(Cc3ccco3)c2=O)CC1` (stereo unspecified), the Potency result was “inactive”.

As for `CC(C)CCNC(=O)CSc1nc2ccccc2nc1Cc1ccc(Cl)cc1`, the Potency result is “inactive”.

Consider `COc1ccccc1C(=O)Nc1c(C(=O)Nc2ccc(C)cc2)oc2ccccc12`, for which the Potency was 20.6 µM (active).

Take `COc1cccc(CNC(=O)CN(C)S(=O)(=O)c2ccc3c(c2)c(=O)n(C)c(=O)n3C)c1`: the Potency result was “inactive”.

For the molecule `O=C(CCn1nnnc1CN1CCOCC1)N1CCC(c2ccccc2Cl)C1` (stereo unspecified), the Potency entry is “inactive”.

For `Cn1c(SCC(=O)N2CCCCC2)nc2c(c1=O)SCC2`, the Potency result is “inactive”.

Turning to `COc1ccc(S(=O)(=O)NCCCCOc2ccc(Cl)cc2)cc1`, the Potency is 10.3 µM (active).

In the case of `Cc1ccccc1C(=O)NC(=S)Nc1ccc(N2CCN(C(=O)c3ccccc3)CC2)cc1`, the Potency was 10.3 µM (active).

With `O=C(NC(=S)Nc1cc(C(F)(F)F)ccc1N1CCOCC1)c1ccc(-c2cccc(Cl)c2)o1`, the Potency result was “inactive”.

Consider `COc1ccc2c(CC(=O)OCC(=O)NC(N)=O)coc2c1`, for which the Potency result is “inactive”.

Regarding `Cc1ccc(S(=O)(=O)N2C[C@@H]3CCCC[C@@H]3[C@@H](C)[C@H]2c2cn(Cc3ccccc3)c3ccc(F)cc23)cc1`, the Potency was 6.51 µM (active).

Turning to `CN(c1ccccc1)S(=O)(=O)c1cccc(C(=O)NNC(=O)c2ccncc2)c1`, the Potency entry is “inactive”.

`CC(C)(C)n1nnnc1C(c1ccc(F)cc1)N1CCN(Cc2ccc3c(c2)OCO3)CC1` (stereo unspecified): the Potency result is “inactive”.

Turning to `COc1cc2nc(C#Cc3nc4cc(OC)c(OC)cc4[nH]3)[nH]c2cc1OC`, the Potency result is “inactive”.

With `Cc1cc(S(=O)(=O)NCc2ccccn2)c(Cl)cc1Cl`, the Potency entry was “inactive”.

Consider `COc1cc(NS(=O)(=O)c2ccc(N/C=C(\C=O)c3nc4cc(Cl)ccc4o3)cc2)nc(OC)n1`, for which the Potency entry was “inactive”.

With `Cn1nc(C(F)(F)F)c(C(=O)Nc2cccc(C(F)(F)F)c2)c1SCc1ccc(Cl)cc1`, the Potency was 16.4 µM (active).

Regarding `CCOc1ccc(C(=O)NC(=S)Nc2ccc(NC(=O)C(C)C)cc2)cc1[N+](=O)[O-]`, the Potency entry is “inactive”.

Regarding `CN1CC(=O)N=C1N`, the Potency entry was “inactive”.

With `CCCc1cc(=O)[nH]c(SCC(=O)N2C(C)CCCC2C)n1` (stereo unspecified), the Potency entry is “inactive”.

With `CCN1CCN(C(=O)C2CCCN(S(=O)(=O)c3ccc(OC)c(OC)c3)C2)CC1` (stereo unspecified), the Potency entry was “inactive”.

In the case of `CCc1nnc(NC(=O)c2cc(S(=O)(=O)N3CCCCC3)ccc2C)s1`, the Potency entry was “inactive”.

As to `O=C(Nc1cc(S(=O)(=O)N2CCOCC2)ccc1OCC(F)(F)F)c1ccc(N2CCCC2=O)cc1`, the Potency result was “inactive”.

As to `Cc1cccc(CN2CCC(n3nccc3NC(=O)c3ccccc3C)CC2)n1`, the Potency result is “inactive”.

For `CC(C)(C)NC(=O)NC(=O)COC(=O)CCC1CCCCC1`, the Potency entry was “inactive”.

As for `CCOC(=O)CSC1=C(C#N)C(c2sccc2C)CC(=O)N1` (stereo unspecified), the Potency was 3.55 µM (active).

For `S=c1[nH]nc(NCCc2ccccc2)s1`, the Potency result was “inactive”.

Consider `CC(C)c1ccc(NS(=O)(=O)c2cn(C)c(=O)n(C)c2=O)cc1`, for which the Potency result was “inactive”.

`CC(C)CNC(=O)CC(c1ccccc1)c1c(O)ccc2ccccc12` (stereo unspecified): the Potency entry was “inactive”.

In the case of `O=C(O)CSCC(=O)Nc1cccc(C(F)(F)F)c1`, the Potency result is “inactive”.

On to `Oc1ccc(-c2[nH]ncc2-c2nc3ccccc3s2)c(O)c1`, for which the Potency entry is “inactive”.

As to `O=C(C1CCC1)N1CCN(S(=O)(=O)c2ccc([N+](=O)[O-])cc2)CC1`, the Potency result was “inactive”.

With `COc1ccc(C(=O)Nc2cccc(NC(=O)c3ccc(OC)cc3OC)n2)c(OC)c1`, the Potency is 20.6 µM (active).

Regarding `COC(=O)c1sc(N)c(C(=O)OC)c1COC(=O)CNS(=O)(=O)c1ccc(C)cc1`, the Potency entry was “inactive”.

Consider `COc1ccc(NC(=O)CCCC(=O)c2ccccc2)cc1`, for which the Potency result was “inactive”.

On to `COC(=O)C(C)Oc1ccc2c(c1)O/C(=C\c1cccc(Br)c1)C2=O` (stereo unspecified), for which the Potency result is “inactive”.

Take `COc1ccc(C(C(=O)NCc2ccccc2)n2c(=O)c(-c3ccccc3)nc3ccccc32)cc1` (stereo unspecified): the Potency was 14.6 µM (active).

On to `Cc1ccc(CC(=O)N(C)CC(=O)N(CC(C)C)c2c(N)n(CC(C)C)c(=O)[nH]c2=O)cc1C`, for which the Potency entry is “inactive”.

Turning to `Cc1ccc(C(=O)NCCSc2c(C)[nH]c3ccccc23)cc1C`, the Potency was 18.4 µM (active).

With `CC(C)C(NC(=O)c1c(F)cccc1F)C(=O)NNC(=O)c1ccccc1` (stereo unspecified), the Potency result was “inactive”.

`CC(=O)NS(=O)(=O)c1ccc(N/C(N)=N/c2nc(C)cc(C)n2)cc1`: the Potency entry was “inactive”.

`CCN(CC)c1ccc(NC(=O)c2ccc(=O)[nH]c2)cc1S(=O)(=O)Nc1ccc(OC)cc1`: the Potency was 29.1 µM (active).

In the case of `COc1ccc2[nH]c3ccc(OC)cc3c2c1`, the Potency result was “inactive”.

As to `COc1ccccc1/C=N/N1CCN(Cc2ccccc2Cl)CC1`, the Potency entry was “inactive”.

Consider `CCCc1ccc(-c2c(C)sc(NC(=O)c3ccnn3C)c2C#N)cc1`, for which the Potency is 23.1 µM (active).

On to `O=c1c2c(-c3ccccc3)ccnc2[nH]n1-c1ccccc1`, for which the Potency entry was “inactive”.

In the case of `O=S(=O)(Cc1cc(Sc2ccccc2)nc(-c2ccccc2)n1)c1ccccc1`, the Potency is 23.1 µM (active).

Consider `NC(=O)COc1ccc(NC(=O)c2ccccc2-c2ccccc2)cc1`, for which the Potency entry was “inactive”.

In the case of `Cc1oc(-c2ccccc2F)nc1CS(=O)CC(=O)NCCN1CCCCC1C` (stereo unspecified), the Potency result was “inactive”.

In the case of `CCc1ccc(NC(=O)C2CCCN2S(=O)(=O)c2ccc3nc(-c4ccccc4)[nH]c3c2)cc1` (stereo unspecified), the Potency was 23.1 µM (active).

With `COc1ccc(N2CC(C(=O)N[C@@H](C)C(=O)N3CCCCC3)CC2=O)cc1` (stereo partly specified), the Potency entry is “inactive”.

Regarding `CC1(C)C2CCC13CS(=O)(=O)NC3C2` (stereo unspecified), the Potency entry is “inactive”.

Turning to `COc1cccc(CNC(=O)c2cccnc2Sc2ccc(Cl)cc2)c1`, the Potency result was “inactive”.

With `O=C(COC(=O)c1ccccc1Br)Nc1nnc(-c2ccccc2)o1`, the Potency result was “inactive”.

As to `Cc1ccc(CN2CCC(CNC(=O)c3cnn(-c4ccccc4Cl)c3C3CCN(C(=O)OC(C)(C)C)CC3)CC2)cc1`, the Potency is 5.8 µM (active).

Regarding `Cc1nn(C)c(C)c1S(=O)(=O)N1CCc2ccccc21`, the Potency entry is “inactive”.

As for `C=CCNC(=O)c1ccccc1SCc1c(C)noc1C`, the Potency entry is “inactive”.

On to `N#CCCN(C(=O)COC(=O)c1ccc(S(=O)(=O)N2CCCCCC2)cc1)c1ccccc1`, for which the Potency entry was “inactive”.

Turning to `CC(=O)NC(CC(=O)Nc1cccc(S(=O)(=O)N2CCCC2)c1)c1ccccc1` (stereo unspecified), the Potency entry is “inactive”.

With `Cn1c(=O)c2c(SCC(=O)NCC3CCCO3)nc(CC(C)(C)C)nc2n(C)c1=O` (stereo unspecified), the Potency entry was “inactive”.

For `O=C(Nc1c2c(nn1-c1cccc(Cl)c1)CS(=O)(=O)C2)c1cccs1`, the Potency entry was “inactive”.

`CCN(CC(=O)Nc1c(F)cccc1F)C(=O)c1ccc(Sc2nncn2C)c([N+](=O)[O-])c1`: the Potency entry is “inactive”.

Regarding `CCOC(=O)c1ccc(NC(=O)C2CC(=O)N(c3ccc4c(c3)OCCO4)C2)cc1` (stereo unspecified), the Potency entry was “inactive”.

Regarding `CCN(Cc1ccccc1)Cc1c(O)ccc2c(=O)c(-c3ccc(Cl)cc3Cl)coc12`, the Potency result was “inactive”.

For the molecule `CN(C(=O)c1ccccn1)c1nnc(-c2ccccn2)s1`, the Potency entry was “inactive”.

On to `CCC(C)CN1C(=O)CN(S(C)(=O)=O)CC1(C)C(=O)Nc1ccc2c(c1)OCCO2` (stereo unspecified), for which the Potency result is “inactive”.

`Cc1cccc(-c2nnc(SC(C)C(=O)Nc3ccccc3)n2C)c1` (stereo unspecified): the Potency result was “inactive”.

Take `N#Cc1nc(/C=C/c2ccc(F)cc2)oc1NCc1ccc(F)cc1`: the Potency result was “inactive”.

For `C/C(=N\Nc1nc(N2CCOCC2)nc(N2CCOCC2)n1)c1ccc([N+](=O)[O-])cc1`, the Potency result is “inactive”.

For `COc1ccccc1CN1CCC(CNC(=O)c2cnn(-c3ccccc3Cl)c2C2CCN(C(=O)OC(C)(C)C)CC2)CC1`, the Potency was 8.2 µM (active).

As to `O=C1CCCc2c1nc(-c1cccc(Cl)c1)n2O`, the Potency result is “inactive”.

Turning to `COc1ccc(C2=NO[C@@H]3C(=O)N(Cc4ccccc4)C(=O)[C@H]23)cc1OC`, the Potency entry was “inactive”.

Turning to `CN(C(=O)COC(=O)c1ccc(Br)o1)c1c(N)n(Cc2ccccc2)c(=O)[nH]c1=O`, the Potency result was “inactive”.

In the case of `CSc1nc2nc(-c3cccc(C(F)(F)F)c3)ccn2n1`, the Potency result is “inactive”.

As to `CC1(C)CC(N(Cc2ccccc2)C(=O)Cc2ccccc2)CCO1` (stereo unspecified), the Potency entry is “inactive”.

Consider `Cc1cc(C(F)(F)F)nn1-c1nc(-c2ccco2)cc(C(F)(F)F)n1`, for which the Potency result is “inactive”.

On to `CCOc1[nH]n(-c2ccc(Cl)cc2)c(=O)c1C=Nc1ccc(O)cc1`, for which the Potency is 5.8 µM (active).

Consider `CCC1CCc2c(sc(NC(C)=O)c2C#N)C1` (stereo unspecified), for which the Potency entry was “inactive”.

Take `O=C(CCn1c(=S)[nH]c2ccccc2c1=O)NCCCN1CCCC1=O`: the Potency entry is “inactive”.
